Assay outcomes as filed in PubChem.
Rows were chosen to be rich in hits. Some 1.3% of all compounds tested hit in one or more screens of this group.
SARS 3CLpro inh-1: SARS-CoV 3CLpro protease inhibitors, primary screen, biochemical, quenched FRET | Replicase polyprotein 1ab (Severe acute respiratory syndrome coronavirus), P0C6X7 | recombinant SARS-CoV 3CLpro, quenched FRET peptide cleavage | inhibition, % at 6 µM | 290,000 compounds, 0.14% hits | AID 1706, 2009; in the data active means inhibition above about 12%
Sa ugtP lethal: growth inhibition of ugtP-null S. aureus, primary screen, RN4220 ugtP deletion, OD600; 16 h; AID 1259309, 2017; 330,000 compounds, 0.54% hits; growth inhibition, % (test concentration not listed); in the data active means growth inhibition above about 68%;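 further: plate controls were untreated wells for no effect and antibiotic for full effect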
BJeLR lethal: MLPCN primary cell-based screen for lethality selective to Ras in HRASV12 cells. BJeLR (HRASV12) viability, CellTiter-Glo ATP luminescence, 48 h. inhibition, % (no concentration beside the values). 300,000 compounds, 0.17% hits. AID 1554, 2009; in the data active means inhibition above about 50%
RN4220 kill: growth inhibition of S. aureus RN4220, primary screen, OD600; 330,000 compounds, 0.33% hits; 16 h; inhibition, % (test concentration not listed); in the data active means inhibition above about 85%;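 further: plate controls were untreated cells for no effect and reference antibiotic for full effect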
PfHsp40 rescue: rescue of yeast from PfHsp40 toxicity, primary screen, S. cerevisiae, ATP luminescence; growth rescue, % at 12.5 µM; S. cerevisiae expressing PfHsp40, growth rescue; 340,000 compounds, 0.68% hits; in the data active means growth rescue above about 28%, passing the limit was not always enough;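 further: yeast W303a lacking pdr1 and pdr3 grown in galactose medium; growth measured after three days at 30 °C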
SARS 3CLpro inh-2: confirmation of SARS coronavirus 3C-like protease inhibitors, retest, confirmation, biochemical | 380 compounds, 36% hits | AID 1879, 2009 | shares compounds with SARS 3CLpro inh-1 | inhibition, % at 6 µM | QFRET protease activity assay, 3CLpro; in the data active means inhibition above about 13%
The depositor's hits bear a star.

How did O=S(=O)(Nc1cc(F)ccc1F)c1cccc2nonc12 do in these assays?
SARS 3CLpro inh-1: 13*; Sa ugtP lethal: 2; BJeLR lethal: -9; RN4220 kill: 12; PfHsp40 rescue: 1; SARS 3CLpro inh-2: -6

Results for CCCCOc1ccc(Nc2cc(Cl)ccc2C(=O)O)cn1 ?
SARS 3CLpro inh-1: 8; BJeLR lethal: -3; PfHsp40 rescue: 10; SARS 3CLpro inh-2: 7

Results for COc1cccc(/C=N/NC(=S)Nc2cccnc2)c1 ?
SARS 3CLpro inh-1: 16*; BJeLR lethal: 5; PfHsp40 rescue: -2; SARS 3CLpro inh-2: 18*

Results for CCN(CC)S(=O)(=O)c1ccc(C(=O)NCCN2C(=O)S/C(=C\c3cccnc3)C2=O)cc1 ?
SARS 3CLpro inh-1: -3; Sa ugtP lethal: -10; BJeLR lethal: 2; RN4220 kill: 2; PfHsp40 rescue: 4

Results for COc1ccc2c(c1O)C(=O)c1ccccc1C2=O ?
SARS 3CLpro inh-1: 0; BJeLR lethal: -1

Results for Cc1cccc(N2C(N)=C(C#N)C(C#N)(C#N)C2c2ccccc2)c1 (stereo unspecified) ?
SARS 3CLpro inh-1: 14*; Sa ugtP lethal: -7; BJeLR lethal: -3; RN4220 kill: 1; PfHsp40 rescue: 0; SARS 3CLpro inh-2: 4

How did CCOc1ccc(Oc2cc(NC(=O)c3ccco3)cc([N+](=O)[O-])c2)cc1 do in these assays?
SARS 3CLpro inh-1: 2; Sa ugtP lethal: 47; RN4220 kill: 9; PfHsp40 rescue: 0

What do the screens show for `COc1cc(CNCCc2c[nH]c3ccccc23)cc(OC)c1`?
SARS 3CLpro inh-1: 71*; Sa ugtP lethal: 10; BJeLR lethal: 6; RN4220 kill: -4; PfHsp40 rescue: 3; SARS 3CLpro inh-2: -5

How did CN(C)CCN(Cc1cc2cc3c(cc2[nH]c1=O)OCO3)C(=S)NCc1ccco1 do in these assays?
SARS 3CLpro inh-1: -5; Sa ugtP lethal: 5; BJeLR lethal: 3; RN4220 kill: 4; PfHsp40 rescue: -1

How did O=C(CSc1nc2ccccc2[nH]1)c1ccc(Cl)s1 do in these assays?
SARS 3CLpro inh-1: 2; Sa ugtP lethal: -3; BJeLR lethal: 2; RN4220 kill: -8; PfHsp40 rescue: 1

Results for Cc1ccc2c(c1)c1c(n2CC(O)CN2CCCCCC2)CCCC1 (stereo unspecified) ?
SARS 3CLpro inh-1: 20*; Sa ugtP lethal: -2; BJeLR lethal: 0; RN4220 kill: -1; PfHsp40 rescue: 0; SARS 3CLpro inh-2: 0

How did O=C(CCn1nc(-c2ccc(Cl)cc2)ccc1=O)N1CCN(c2ccccc2)CC1 do in these assays?
SARS 3CLpro inh-1: -4; Sa ugtP lethal: 0; BJeLR lethal: -4; RN4220 kill: 10; PfHsp40 rescue: 1

What do the screens show for `COc1ccccc1NC(=O)C(C)OC(=O)CCCN=C1NS(=O)(=O)c2ccccc21` (stereo unspecified)?
Sa ugtP lethal: -3; BJeLR lethal: 3; RN4220 kill: 0; PfHsp40 rescue: -2

What do the screens show for `N#Cc1ccc(CSc2nnc(NC(=O)c3ccc4ncsc4c3)s2)cc1`?
SARS 3CLpro inh-1: 13*; Sa ugtP lethal: -7; BJeLR lethal: -6; RN4220 kill: 3; PfHsp40 rescue: -2; SARS 3CLpro inh-2: 43*

Results for CC(C)c1ccc(-n2c(O)c(/C=N/NC(=O)c3ccncc3)c(=O)[nH]c2=O)cc1 ?
SARS 3CLpro inh-1: 3; Sa ugtP lethal: 0; BJeLR lethal: -27; RN4220 kill: 5; PfHsp40 rescue: 3

What do the screens show for `COc1ccc(-c2cn[nH]c2-c2ccc(OCc3ccc([N+](=O)[O-])cc3)cc2O)cc1OC`?
SARS 3CLpro inh-1: 8; Sa ugtP lethal: 6; BJeLR lethal: 3; RN4220 kill: 18; PfHsp40 rescue: 0

Results for NS(=O)(=O)c1ccc(Nc2ccc([N+](=O)[O-])c3nonc23)cc1 ?
SARS 3CLpro inh-1: 15*; Sa ugtP lethal: 5; BJeLR lethal: 17; RN4220 kill: 8; PfHsp40 rescue: 0; SARS 3CLpro inh-2: 6

Results for CCN(CC)c1ccc(/C=N/NC(=O)c2nnn(-c3nonc3N)c2C(C)C)c(O)c1 ?
SARS 3CLpro inh-1: 14*; BJeLR lethal: 88*; PfHsp40 rescue: 2; SARS 3CLpro inh-2: 3

What do the screens show for `CCOC(=O)c1cc(-c2ccccc2)sc1N`?
SARS 3CLpro inh-1: 59*; Sa ugtP lethal: 1; BJeLR lethal: 2; RN4220 kill: 0; PfHsp40 rescue: 3; SARS 3CLpro inh-2: 33*

Results for CNc1ccc(Br)cc(C(=O)/C=C/c2ccc3c(c2)OCO3)c1=O ?
SARS 3CLpro inh-1: 13*; Sa ugtP lethal: -4; BJeLR lethal: 0; RN4220 kill: 0; PfHsp40 rescue: 6; SARS 3CLpro inh-2: 2

What do the screens show for `Cc1ccc(NC(=O)CSc2nnc(-c3n[nH]c4ccccc34)n2-c2ccccc2)c(C)c1`?
SARS 3CLpro inh-1: 3; Sa ugtP lethal: -11; BJeLR lethal: 7; RN4220 kill: -1; PfHsp40 rescue: 2

How did COc1ccc(CCNC(=O)COC(=O)/C=C/c2ccc3c(c2)OCO3)cc1 do in these assays?
Sa ugtP lethal: -4; RN4220 kill: 6; PfHsp40 rescue: -3

Results for CC1=Nc2ccc(Br)cc2C(c2ccccc2)N1CC(=O)NN (stereo unspecified) ?
SARS 3CLpro inh-1: 13*; Sa ugtP lethal: -17; BJeLR lethal: 2; RN4220 kill: -2; PfHsp40 rescue: 0; SARS 3CLpro inh-2: 2

Results for CCOC(=O)c1c(N)sc(C(O)(C(F)(F)F)C(F)(F)F)c1-c1ccccc1 ?
SARS 3CLpro inh-1: 12*; Sa ugtP lethal: -10; BJeLR lethal: -3; RN4220 kill: -8; PfHsp40 rescue: 1; SARS 3CLpro inh-2: 10

How did C[C@H]1CN([C@@H](C)CO)C(=O)c2cccc(NC(=O)Nc3ccc(C(F)(F)F)cc3)c2O[C@@H]1CN(C)S(=O)(=O)c1ccccc1 do in these assays?
Sa ugtP lethal: 4; RN4220 kill: -1; PfHsp40 rescue: 0

Results for COc1ccc(N(Cc2cc3ccccc3[nH]c2=O)S(=O)(=O)c2ccc(OC)cc2)cc1 ?
SARS 3CLpro inh-1: 16*; BJeLR lethal: 7; PfHsp40 rescue: 0; SARS 3CLpro inh-2: 6

Results for O=S(=O)(c1cccc(NC(=S)N2CCN(c3ccccc3)CC2)c1)C(F)F ?
SARS 3CLpro inh-1: 13*; Sa ugtP lethal: 14; BJeLR lethal: -4; RN4220 kill: 6; PfHsp40 rescue: 1; SARS 3CLpro inh-2: 3

Results for O=C(Nc1ccc(Cl)cc1Cl)c1cc2ccccc2o1 ?
SARS 3CLpro inh-1: 3; Sa ugtP lethal: 6; BJeLR lethal: 3; RN4220 kill: 2; PfHsp40 rescue: -1

How did COc1cc(OC)c(C2=Nc3ccc(Br)cc3C(c3ccccc3)N2CC(=O)NN)cc1OC (stereo unspecified) do in these assays?
SARS 3CLpro inh-1: 12*; Sa ugtP lethal: -11; BJeLR lethal: 0; RN4220 kill: -2; PfHsp40 rescue: -1; SARS 3CLpro inh-2: 0

How did O=S(=O)(Nc1ccc(C(F)(F)F)cc1)c1cccs1 do in these assays?
SARS 3CLpro inh-1: 3; Sa ugtP lethal: -2; BJeLR lethal: 2; RN4220 kill: 3; PfHsp40 rescue: 4

How did CCCc1c(C(=O)N/N=C/c2c(OC)ccc3ccccc23)nnn1-c1nonc1N do in these assays?
SARS 3CLpro inh-1: 14*; BJeLR lethal: 5; PfHsp40 rescue: 1; SARS 3CLpro inh-2: 0
